Most compounds without a hit are left out; they make up all but 0.93% or so of the library.
TRHR agonist-1: agonists of human TRH receptor. hit rate 0.18% among 360,000. activation, % at 2 µM. TRHR cells, calcium flux fluo-8, FDSS agonist mode. P34981; in the data active = activation above about 30%; also: 0% is about no effect
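In this calcium-flux screen, cells bearing human TRHR are dye-loaded with fluo-8, baselined for 10 cycles, then exposed to library compounds; positive kinetic calcium responses during the agonist phase mark hits, with TRH as control.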
HEK293 tox: cytotoxic in the GLP-1 receptor inverse agonist counter-screen; HEK293 cAMP-luciferase reporter cells, luminescence, 24 h; hit rate 0.13% among 410,000; AID 624418; Potency, µM (top dose mostly 38.3 µM), for inactives: at the highest dose activity change, negative = inhibition, most hits filed as inhibitors;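 also: loss of luciferase light is scored as toxicity; potency is read from the fitted curve at half-maximal effect; % is scaled to controls: 0 for no effect and ±100 for the full control effect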
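Seeding density was 200 cells/uL; after overnight-length (12 h) culture, 23 nL compounds went on for 24 h at 37 °C. Readout used a luciferase detection reagent, luminescence taken after 12 min at room temperature.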
TRHR enhancer-1: allosterically enhances the human TRH receptor; enhancement, % at 2 µM; P34981; TRHR cells, fluo-8 calcium fluorescence, EC20 TRH enhancement; hit rate 0.66% among 360,000; in the data active = enhancement above about 30%; also: 0% is about no effect
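Enhancer read-out: after compound pinning and an initial kinetic agonist-mode read, an EC20 of TRH (10 nM final) was injected and fluo-8 calcium signal (Ex 480/Em 530) followed at 1 s/cycle for 100 cycles in TRHR-expressing cells.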
PTHR1 agonist: PTHR1 (human) receptor agonism | HEK293 GP2 PTHR1 cells, GloSensor cAMP luminescence, 1 h | hit rate 0.075% among 410,000 | Potency, µM (highest dose often 115 µM), for the others: at the top dose activation, hits mostly activators | Q03431; also: potency is read from the fitted curve at half-maximal effect; nearly all actives have a fitted effect of over 55% in size
Target sequence (Q03431 whole entry, looked up): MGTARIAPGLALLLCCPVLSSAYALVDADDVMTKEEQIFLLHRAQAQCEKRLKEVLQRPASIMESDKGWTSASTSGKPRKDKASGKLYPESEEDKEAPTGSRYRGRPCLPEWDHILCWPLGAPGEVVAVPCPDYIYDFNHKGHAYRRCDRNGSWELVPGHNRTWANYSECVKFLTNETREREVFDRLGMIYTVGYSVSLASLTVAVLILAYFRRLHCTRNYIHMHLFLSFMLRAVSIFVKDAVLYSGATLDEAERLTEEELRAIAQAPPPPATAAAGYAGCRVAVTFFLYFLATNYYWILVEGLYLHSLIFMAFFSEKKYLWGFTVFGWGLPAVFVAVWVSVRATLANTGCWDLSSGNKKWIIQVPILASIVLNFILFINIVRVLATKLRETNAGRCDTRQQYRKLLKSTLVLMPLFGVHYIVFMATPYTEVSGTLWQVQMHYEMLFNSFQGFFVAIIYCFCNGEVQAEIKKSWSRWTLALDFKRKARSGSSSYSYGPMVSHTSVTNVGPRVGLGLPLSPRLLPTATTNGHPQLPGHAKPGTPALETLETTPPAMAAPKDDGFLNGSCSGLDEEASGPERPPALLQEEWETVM
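HEK-293-derived GP2 cells expressing PTHR1 and a GloSensor cAMP reporter, 3,000/well, plated overnight, given luciferin plus IBMX (each 0.5 mM as added) for 1 h at 37 °C, then compound for 1 h at 37 °C. Luminescence was read after 15 min at room temperature.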
TRPML1 blocker: inhibitors of human TRPML1 channel; AID 624415; TRPML1-inducible cells, Ca2+ dye fluorescence, FDSS; active compounds read low; inhibition of EC80 agonist-evoked calcium signal; activity change, negative = inhibition, % (concentration not given with the values); hit rate 0.02% among 390,000; in the data active = activity change below about -50%; inconclusive = between about -30% and that limit;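 also: stimulus is agonist 54-4 at its EC80 concentration; % is scaled to controls: 0 for no effect and ±100 for the full control effect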
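Tet-induced TRPML1-DL cells loaded with Ca8 no-wash calcium dye were read kinetically on FDSS. Compound addition was followed by EC80 agonist 54-4 (4 uM final); inhibition was read over 110 s.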
TRPML1 agonist: activates the human TRPML1 channel. TRPML1-expressing cells, Ca2+ dye fluorescence, FDSS. activation, % (concentration not given with the values). Q9GZU1. hit rate 0.12% among 410,000; in the data active = activation above about 50%; inconclusive = mostly about 30% to 49%; also: 0% is about no effect
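In this qHTS format, compounds were pin-transferred onto Ca8-dye-loaded TRPML1-DL cells induced with Tet overnight, and intracellular Ca2+ fluorescence was recorded kinetically for 110 s after a 10 s baseline. A subsequent 4uM final 54-4 (EC80) addition followed by a second 110 s read served as the antagonist phase.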
TRHR enhancer-2: confirmation of human TRH receptor allosteric enhancers; activity change, negative = inhibition, % at 46.1 µM; 970 tested, under 10 active; TRH receptor cell assay, enhancer confirmation qHTS; AID 493076; shares compounds with TRHR enhancer-1;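 also: compound effect scored on response to added TRH at EC20 of 10 nM; 0% is about no effect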
TRHR agonist-2: confirmation of human TRH receptor agonists | TRHR-expressing cells, agonist activation read-out | AID 493078 | hit rate 8% among 970 | shares compounds with TRHR enhancer-1 | Potency, µM (top dose mostly 46.1 µM), for the others: at the top dose activation, most hits filed as activators; also: potency is read from the fitted curve at half-maximal effect; 0% is about no effect; nearly all actives have a fitted effect of over 75% in size
Starred values were filed as active, the others as inactive; i = inactive; ? = inconclusive; . = not tested or not shown; [ ] = another dose, or the depositor's remark. Unless noted, calls follow the shape of the dose curve; as a rule, active = well fitted curve in the direction sought with a large enough effect; inconclusive = small, poorly fitted or top-dose-only effect, or another doubt; inactive = no such curve, though single readings can be large; an effect the other way counts as inactive or inconclusive.

SMILES	TRHR agonist-1	HEK293 tox	TRHR enhancer-1	PTHR1 agonist	TRPML1 blocker	TRPML1 agonist	TRHR enhancer-2	TRHR agonist-2
C=C1C=C(C(F)F)n2ncc(C(=O)NCc3ccc(Cl)cc3Cl)c2N1	.	.	.	.	.	-1	.	.
CCn1cnc2c(Nc3ccc(CCC(=O)N=C(N)N)cc3)nc(C#N)nc21	-2	.	0	.	.	.	.	.
COc1cc2nc(N3CCCN(C)CC3)nc(N)c2cc1OC	.	.	.	.	.	0	.	.
CS(=O)(=O)c1ccc(Cl)c(NC(=O)COC(=O)c2c(Cl)cccc2Cl)c1	-2	-6%	41*	-18%	-5	0	2	2%
CCN(CC(=O)Nc1c(F)cccc1F)C(=O)c1ccc(S(=O)(=O)N2CCCCCC2)cc1	-1	2%	-6	i	7	-1	.	.
CCN(CC)c1nc2c(s1)C(=O)NCCC2	0	3%	51*	-25%[57.5 µM]	8	1	-5	0%
CCOC(=O)C1CCCN(c2c(Nc3ccc(C)c(C)c3)c(=O)c2=O)C1 (centres undefined)	-1	-2%	57*	i	-7	-1	-3	3%
O=C(O)c1ccc(CSc2nnc(-c3ccccc3)n2-c2ccccc2)cc1	1	1%	-5	i	19	0	.	.
Cc1ccnc2ccc([N+](=O)[O-])cc12	.	.	.	.	.	-1	.	.
CC(C)(C)c1ccc(OCCCC(=O)NNC(=O)c2ccccc2O)cc1	0	-28%	41*	i	27	1	-4	0%
Cn1c2cc(Br)sc2c2cnn(Cc3ccccc3F)c(=O)c21	-1	.	-2	.	.	.	.	.
C=CCC1NS(=O)(=O)OC2CCCCC12 (centres undefined)	0	-4%	1	0%	32	-1	.	.
COc1cccc(Nc2nc(C#N)nc(NC3CCCC3)n2)c1	-3	.	-5	.	.	.	.	.
Cc1c(NC(=O)C(C)OC(=O)c2c3c(nc4ccccc24)CCC3)c(=O)n(-c2ccccc2)n1C (centres undefined)	-1	14%	49*	-40%	-5	0	-6	-1%
Cc1cc2ccc(Cl)nc2nc1C	.	.	.	.	.	-1	.	.
O=C(COc1ncnc2ccccc12)Nc1ccc(S(=O)(=O)N2CCOCC2)cc1	0	10%	43*	-11%	3	1	?	0%
Cc1ccc(NC(=O)c2cc(S(=O)(=O)N3CCCC3)cn2C)cc1C	0	13%	47*	-27%	6	1	7	0%
COc1cccc(N=C2NC(=O)/C(=C/c3cc([N+](=O)[O-])ccc3O)S2)c1	55*	3%	1	-11%	-13	12	5	?
CCCC[C@@H]1CCCO[C@@](C(=O)NCCOC)(C(F)(F)F)C1	.	.	.	.	-10	0	.	.
Brc1cc2c(cc1CSc1ncccn1)OCO2	0	2%	46*	i	1	3	-9	2%
CC(C(=O)c1ccccc1)[n+]1cccc(C(N)=O)c1 (centres undefined)	0	-1%	41*	i	1	1	1	-1%
Cc1ccc(CN2[C@H]3CCCC[C@@H]3OCCS2(=O)=O)cc1	.	.	.	.	.	-1	.	.
COc1cc(/C=C(\C#N)c2[nH]nc(N)c2C#N)cc(OC)c1O	62*	?	20	i	-5	5	9	?

Compound activity from PubChem BioAssay.
